Screening results from PubChem.
The list is not random: actives were taken first. Their share in the collection is about 7.5%.
Luc counter = blocks Kinase-Glo luciferase, a counter-screen artifact. Q27757. Kinase-Glo luciferase, ATP luminescence, 8 min. Potency, µM (doses to about 38.3 µM), for inactives: top-dose activity change, negative = inhibition, usual class: inhibitors. 0.28% of 200,000 active; further: on the % scale 0 is the no-effect control and ±100 the full control effect; nearly all actives have a fitted effect of over 60% in size
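Recombinant Kinase-Glo luciferase, 10 uM ATP (linear range), luciferin; imidazole pH 7.2 / KCl / MgCl2 / Tween / BSA buffer; 8 min RT; luminescence.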
Rab9 promoter act = activators of Rab9 promoter. Huh7 Rab9 promoter-luciferase reporter, luminescence, 24 h. Potency, µM (top dose mostly 9.22 µM), without a hit: at the highest dose activation, negative = inhibition, most hits filed as activators. 2.8% of 320,000 active. AID 485297; further: % of control where 0% means no effect; nearly all actives have a fitted effect of over 60% in size
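Stable Rab9-luc Huh7, 1500 cells/well, 2 h settle; cmpd in DMSO, 24 h, 37 °C/5% CO2; luciferase reagent 10 min RT; luminescence.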
FLuc counter = firefly luciferase modulation, counter-screen for miR-21 project; purified FLuc, Km substrates, luminescence inhibition; Potency, µM (titrated, usually from 57.5 µM), for the others: at the top dose activity change, negative = inhibition, hits mostly inhibitors; 6.9% of 360,000 active; AID 588342;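 further: plate controls were vehicle for no effect and reference inhibitor for full effect; nearly all actives have a fitted effect of over 55% in size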
Target sequence (P08659 whole entry, looked up): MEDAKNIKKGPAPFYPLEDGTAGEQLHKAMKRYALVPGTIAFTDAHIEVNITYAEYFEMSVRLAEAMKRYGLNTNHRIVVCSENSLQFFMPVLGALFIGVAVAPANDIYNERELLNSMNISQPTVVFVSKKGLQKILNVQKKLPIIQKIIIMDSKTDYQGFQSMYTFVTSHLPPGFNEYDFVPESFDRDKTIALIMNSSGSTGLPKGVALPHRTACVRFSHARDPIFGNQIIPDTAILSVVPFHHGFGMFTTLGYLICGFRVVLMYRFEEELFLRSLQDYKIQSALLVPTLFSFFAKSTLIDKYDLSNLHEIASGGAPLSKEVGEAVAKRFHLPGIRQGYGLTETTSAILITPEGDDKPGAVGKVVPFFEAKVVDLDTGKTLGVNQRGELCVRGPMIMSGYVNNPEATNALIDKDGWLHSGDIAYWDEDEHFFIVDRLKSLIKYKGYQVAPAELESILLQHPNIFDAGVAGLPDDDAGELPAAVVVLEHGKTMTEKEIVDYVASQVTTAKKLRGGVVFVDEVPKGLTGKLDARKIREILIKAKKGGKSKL
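Purified P. pyralis luciferase, 10 nM final, with Km-level 10 uM D-luciferin and 10 uM ATP in 50 mM Tris acetate pH 7.5, 10 mM Mg acetate, 0.01% Tween-20, 0.05% BSA; 6-point qHTS titration about 60 µM downward; luminescence read.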
NPC1 prom act = NPC1 promoter activation; 2.4% of 320,000 active; Potency, µM (highest dose often 9.22 µM), for inactives: at the highest dose activation, usual class: activators; Huh7 NPC1 promoter luciferase reporter, 24 h; further: % of control where 0% means no effect; nearly all actives have a fitted effect of over 60% in size
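Luminescence read-out of NPC1 promoter-driven luciferase in stably transfected Huh7 cells; compounds delivered in DMSO and left 24 h at 37C, 5% CO2, qHTS titration format.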
ELG1 genotoxic = inducers of genotoxicity in HEK293T ELG1-luciferase cells; HEK293T ELG1-luciferase reporter, luminescence, 16 h; Potency, µM (top dose mostly 46 µM), for inactives: at the highest dose activity change, positive = activation, hits mostly activators; 1.3% of 330,000 active; AID 504466; further: % of control where 0% means no effect; nearly all actives have a fitted effect of over 60% in size
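Genotoxic stress is detected as increased luminescence from luciferase-tagged ELG1 in HEK293T cells, measured with ONE-Glo after a 16 hr treatment at 37 °C.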
SMN2 splice up = enhancers of SMN2 splice variant expression; HEK293 SMN2-luciferase splicing reporter, luminescence, 30-36 h; Potency, µM (doses to about 46.1 µM), for the others: top-dose activity change, positive = activation, actives largely listed as activators; 2.8% of 210,000 active; AID 1458; further: % of control where 0% means no effect; nearly all actives have a fitted effect of over 55% in size
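HEK293 cells carry an SMN2 minigene-luciferase reporter in which exon 7 inclusion puts luciferase in frame. Cells were seeded at 2000 cells/well, attached for 10-12 hours, then exposed to compounds for 30-36 hours at 37C before ONE-Glo luminescence.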
The depositor's hits bear a star; ? = inconclusive; nt = not tested or not shown; [ ] = dose if it differs, or a comment. The call rests on the fitted dose curve; in most records, active means well fitted curve in the direction sought with a large enough effect; inconclusive means small, poorly fitted or top-dose-only effect, or another doubt; inactive means no such curve, though single readings can be large; an effect the other way counts as inactive or inconclusive. Potency means the concentration at half of the fitted maximal effect.

SMILES | Luc counter | Rab9 promoter act | FLuc counter | NPC1 prom act | ELG1 genotoxic | SMN2 splice up
CCOC(=O)c1sc(NC(=O)c2ccc(S(=O)(=O)N(C)C)cc2)nc1C | -0.3% | -12.4% | -17.2% | -15.2% | 4.0% | ?
O=C(Nc1cccc(NC(=O)c2ccc3c(c2)OCO3)c1)c1ccccc1 | -13.8% | 0.6% | ? | 7.0% | -1.8% | 10.6%
CC1CC(C)CN(C(=S)SCc2nc(N)nc(Nc3ccccc3)n2)C1 (stereo not given) | nt | -4.5% | -6.5% | 0.8% | -3.4% | nt
N#C/C(=C\c1ccccc1)C(=O)Nc1sc2c(c1C(N)=O)CCC2 | nt | nt | ? | nt | nt | -0.6%
Cc1nn(C(C)C(=O)NNC(=S)Nc2ccc(Cl)cc2)c(C)c1[N+](=O)[O-] (stereo not given) | -1.2% | -0.4% | 2.0% | 1.2% | 2.9% | 26.8%
Cc1cc(C(=O)Nc2cccc(-c3ccc(N4CCOCC4)nn3)c2)ccc1[N+](=O)[O-] | nt | ? | 2.69µM* | ? | -0.4% | nt
Cc1ccc(/C=N/NC(=S)N2CCOCC2)cc1 | -5.5% | 5.0% | 15.1µM* | 12.5% | ? | 33.5%
COC(=O)Nc1nnc(/C=C/c2ccccc2)s1 | -4.6% | 22.2% | 5.36µM* | 18.7% | ? | 20µM*
[O-]/[N+](=C\c1ccc(OC(F)F)cc1)c1ccccc1 | -9.1% | ? | 15.1µM* | ? | 12.1% | -0.6%
O=C(COc1ccccc1F)OCc1cc(=O)n2nc(-c3cccs3)sc2n1 | nt | nt | -6.7% | nt | nt | nt
COc1cccc(C(=O)Nc2cc3c(cc2C(C)=O)OCCO3)c1 | 0.9% | -0.1% | 5.36µM* | 0.1% | 3.7% | 29.4%
Cc1ccccc1-c1nnc(NC(=O)c2cc3ccccc3oc2=O)s1 | 1.5% | 1.4% | -0.7% | 1.6% | 5.1% | -40.6%
CC(C)(C)C(=O)O/N=C(\N)c1ccc(-c2csnn2)cc1 | nt | 4.47µM* | 7.57µM* | 2.82µM* | ? | nt
Cc1ccc(-c2nc3ccccc3[nH]2)cc1NC(=O)/C=C/c1ccco1 | -7.1% | ? | 8.49µM* | 23.5% | -3.4% | 7.4%
CCC1(c2ccc(F)cc2)NC(=O)N(CC(=O)Nc2ccc(C)c(S(=O)(=O)N3CCOCC3)c2)C1=O (stereo not given) | -0.8% | 1.3% | -0.3% | -2.8% | -9.4% | -4.2%
CCOc1ccc2nc(N3CCN(C(=O)c4ccc5c(c4)CCCC5)CC3)sc2c1 | nt | nt | -13.9% | nt | nt | nt
O=C(OCC(=O)N1CCCC1)c1c[nH]c2ccccc12 | nt | 21.6% | nt | 8.7% | 4.6% | nt
C/C(N)=C(/C#N)C(=O)COC(=O)c1cc2c(s1)CCCC2 | -4.0% | -19.3% | 15.1µM* | 0.6% | ? | 24.1%
COc1ccc(C(=O)OCC(=O)NC2CC2)cc1[N+](=O)[O-] | -3.9% | 0.4% | 7.8% | -2.0% | 1.7% | 5.62µM*
O=C(Nc1cccc(Br)c1)c1cc(-c2ccc3c(c2)OCCO3)on1 | nt | nt | 0.675µM* | nt | nt | nt
Cc1ccc(S(=O)(=O)N2CCN(Cc3cc(=O)n4ccccc4n3)CC2)c(C)c1 | nt | -4.4% | -1.5% | -5.2% | -0.4% | nt
O=C(Nc1ccccc1C(=O)O)c1cncc(Br)c1 | -3.2% | 12.0% | ? | 12.5% | -0.3% | 6.5%
Cc1cc(S(=O)(=O)N2CCCOC2CNC(=O)C(=O)NCc2cccs2)ccc1F (stereo not given) | nt | -8.6% | 6.4% | 3.0% | -5.7% | nt
Cc1ccccc1N1CCN(C(=O)CCN2C(=O)c3ccccc3C2=O)CC1 | -6.8% | 16.8% | 16.9µM* | 0.5% | 5.1% | 4.3%
O=C1C2C3C=CC(C3)C2C(=O)N1/N=C/c1ccc(-c2ccccc2[N+](=O)[O-])o1 (stereo not given) | -2.5% | 23.7% | 19µM* | 17.2% | 2.7% | ?
SMILES | Luc counter | Rab9 promoter act | FLuc counter | NPC1 prom act | ELG1 genotoxic | SMN2 splice up
CCOc1ccccc1Nc1nc(-c2sc(NC(=O)c3ccco3)nc2C)cs1 | -5.3% | 3.3% | -12.9% | -6.7% | -9.8% | -38.0%
COc1cc(OC)cc(C(=O)N[C@H](C(=O)OCC(=O)c2ccc(F)cc2)C(C)C)c1 | -0.4% | 2.0% | 10.7µM* | -3.6% | 1.3% | -1.2%
CCOc1ccc2nc(NC(=O)Cn3c(C)csc3=O)sc2c1 | nt | 6.7% | 4.78µM* | 14.1% | 11.7% | nt
CCOC(=O)C1CCN(c2ncnc3c2nnn3C)CC1 | nt | nt | -6.7% | nt | nt | nt
CC1(C)CC(=O)c2sc(NC(=O)C3COc4ccccc4O3)nc2C1 (stereo not given) | 4.5% | ? | ? | 24.7% | 20.6µM* | 12.6µM*
CCOC(=O)c1c(-c2ccc(C)cc2)csc1NC(=O)c1ccc(C(C)(C)C)cc1 | nt | nt | -12.9% | nt | nt | -0.6%
CC(/C=N/NC(=O)CSc1n[nH]c(=O)[nH]c1=O)=C\c1ccccc1 | nt | 8.8% | 15.1µM* | -3.0% | -1.7% | nt
CCOC(=O)N1CCN(C(=O)c2ccc3c(c2)sc2nc(-c4ccccc4)cn23)CC1 | -6.4% | 3.16µM* | 21.3µM* | 3.55µM* | 1.3% | -32.2%
O=[N+]([O-])c1ccc(Nc2ccccc2)nc1 | 3.8% | 2.4% | -3.1% | -1.3% | 5.2% | 2.5%
COc1ccc(OCC2c3cc(OC)c(OC)cc3CCN2C(=O)COc2ccc(Cl)cc2Cl)cc1 (stereo not given) | nt | nt | 5.2% | nt | nt | nt
CC(=O)Nc1ccc(NC(=O)c2cc(-c3cc(C)cc(C)c3O)n[nH]2)cc1 | nt | 2.8% | 3.38µM* | 8.3% | -7.1% | nt
Cc1ccccc1C(=O)Oc1ccc(-c2csnn2)cc1 | nt | -0.8% | 12µM* | -0.2% | ? | nt
COc1ccc(-n2c(C)cc(C(=O)CSc3ccc(NC(C)=O)cc3)c2C)cc1 | 2.7% | 19.4% | ? | 28.2% | 4.3% | -32.8%
O=C(O)CN1C(=O)/C(=C\c2ccc(OC(=O)c3ccco3)cc2)SC1=S | nt | -5.8% | 7.57µM* | 3.1% | -2.4% | nt
O=C(c1ccc(Cl)cc1)c1cnc2ccccn12 | -6.0% | 2.51µM* | 9.53µM* | 3.16µM* | 11.6µM* | 8.5%
COc1cc(/C=N/NC(=O)c2cccs2)ccc1OCc1ccccc1 | -2.2% | 4.3% | ? | -4.0% | 2.0% | 9.3%
O=C(N/N=C\c1ccccc1)c1ccccc1-n1cccc1 | 7.5% | -2.8% | 2.1% | -2.1% | 0.2% | -4.2%
COc1ccc(OC)c(NC(=O)Nc2ccc(Cl)cc2)c1 | -3.2% | 6.9% | 19µM* | 1.3% | -1.6% | -4.8%
S=c1[nH]c2cc(-c3ccccc3)ccc2o1 | nt | 15.8% | 21.3µM* | 5.4% | 4.3% | nt
COc1cccc(C(=O)Nc2cccc(-c3ccc(N4CCOCC4)nn3)c2)c1OC | nt | 1.12µM* | 0.379µM* | 3.55µM* | 0.9% | nt
CCC(C)NC(=O)CSc1nnc(-c2cc(-c3ccc(C)cc3)nc3ccccc23)n1N (stereo not given) | -4.8% | 0.0% | 10.7µM* | -0.9% | -5.0% | -5.0%
COc1ccccc1N1CCN(C2CCCCC2NS(=O)(=O)c2ccccc2)CC1 (stereo not given) | nt | -3.7% | 1.1% | 0.2% | -7.1% | nt
O=C(NCc1ccncc1)C1CCN(S(=O)(=O)c2ccc(Cl)c(C(F)(F)F)c2)CC1 | nt | -0.1% | 1.3% | -2.6% | 0.2% | nt
CC(C)(C)c1ccc(C(=O)NNC(=O)Cc2cccc3ccccc23)cc1 | -8.8% | 1.0% | 15.1µM* | 0.5% | -21.5% | 17.3%
